Inhibition data for 26 compounds are collected here from PubChem BioAssay AID2544 (Sanford-Burnham Center for Chemical Genomics, 2010).

In all, about 330,000 compounds went through this assay and about 390 (0.12%) were called active. For the sample, actives were picked, then their nearest neighbours and some compounds at random. Unmarked numbers belong to inactive results.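 How the source made its calls: active means inhibition reaching a set limit with compound at 10 µM in the primary screen (cut at about 35% in these data); inactive means the rest.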

Sequence of Intestinal-type alkaline phosphatase (Homo sapiens) (P09923 whole entry, looked up): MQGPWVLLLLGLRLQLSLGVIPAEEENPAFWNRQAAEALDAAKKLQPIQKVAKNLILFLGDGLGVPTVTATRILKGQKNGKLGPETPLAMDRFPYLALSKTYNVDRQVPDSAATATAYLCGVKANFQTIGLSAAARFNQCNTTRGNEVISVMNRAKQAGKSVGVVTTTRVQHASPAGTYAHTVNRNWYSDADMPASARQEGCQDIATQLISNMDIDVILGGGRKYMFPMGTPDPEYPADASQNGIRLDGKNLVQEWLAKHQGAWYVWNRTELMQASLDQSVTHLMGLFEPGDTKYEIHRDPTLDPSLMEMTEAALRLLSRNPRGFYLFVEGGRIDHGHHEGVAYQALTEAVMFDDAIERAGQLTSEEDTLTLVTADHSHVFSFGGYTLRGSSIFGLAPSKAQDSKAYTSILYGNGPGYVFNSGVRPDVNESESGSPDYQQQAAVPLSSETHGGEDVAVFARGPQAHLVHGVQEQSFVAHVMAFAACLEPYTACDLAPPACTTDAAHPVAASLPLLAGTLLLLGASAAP

This assay addresses Intestinal-type alkaline phosphatase (Homo sapiens) (UniProt P09923). In words: blockers of intestinal alkaline phosphatase activity – biochemical, luminescence, uHTS, primary screen (AID 2544).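 Further: plate controls were DMSO wells with enzyme for no effect and no-enzyme buffer wells for full effect.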 The settings on record: purified IAP, CDP-Star luminescence, 30 min; at 10 µM; stronger effect = higher value.
A word on the inhibition: it is the relative decrease from the control value, in per cent. For the compound `CC1CN/C(=C\C(=O)c2ccc(Br)cc2)C(=O)N1` (stereo unspecified), the inhibition is -17%.

As for `COc1ccccc1C1CCN(C(=S)Nc2ccc(Br)cc2)CC1`, the inhibition is 5.9%.

Consider `CC(=O)c1ccc(NC(=O)C2CCCN2S(=O)(=O)c2cccs2)cc1` (stereo unspecified), for which the inhibition is 37.2% (active).

`O=C(O)CCn1c(O)c(C=C2N=c3ccccc3=N2)sc1=S`: the inhibition is -32.1%.

For `COc1ccc(CNC(=O)/C(C#N)=C/c2cccc(OC)c2OC)cc1`, the inhibition was -1.8%.

Consider `Cc1ccc(-n2ncc3c(Nc4cccc(C(=O)O)c4)ncnc32)cc1`, for which the inhibition is 17.6%.

For `Cc1ccc(CNC(=O)c2cc(-c3ccccc3C)n(CC3CC(c4cccc([N+](=O)[O-])c4)=NO3)n2)cc1` (stereo unspecified), the inhibition was 17%.

As to `COc1ccccc1C(=O)OCC(=O)Nc1cccc(S(=O)(=O)NC2=NCCCCC2)c1`, the inhibition is 19.2%.

In the case of `CC(=NCc1ccc2c(c1)OCO2)C1=C(O)c2ccccc2C1=O`, the inhibition is 82.2% (active).

With `Cc1ccc(N(CC(=O)NCC2CCCO2)C(=O)CNS(=O)(=O)c2ccc(Cl)cc2)cc1` (stereo unspecified), the inhibition is 6.2%.

As to `CCOC(=O)C1CCN(Cc2coc3ccc(Cl)cc3c2=O)CC1`, the inhibition is -6.6%.

For `O=C(CN1CCC(NC(=O)C2CC2)CC1)Nc1ccccc1[N+](=O)[O-]`, the inhibition is 1.9%.

In the case of `Cc1ccc(Cl)c(OCC(=O)N2CCc3ccccc3C2)c1`, the inhibition was -20.2%.

For the compound `O=C(NCc1ccc2c(c1)OCO2)C1CCCN(S(=O)(=O)c2cccs2)C1` (stereo unspecified), the inhibition was 17.9%.

Regarding `O=C(CSc1nccn1-c1cccc(F)c1)NC1CCCC1`, the inhibition is 2.7%.

In the case of `Cc1c(C(=O)NNC(=O)c2ccncc2)oc2ccccc12`, the inhibition was -50.2%.

As to `COc1ccc(CCOC2OC(CO)C(OC(=O)/C=C/c3ccc(O)c(OC)c3)C(O[C@H]3O[C@@H](C)[C@H](O)[C@@H](O)[C@H]3O)C2O)cc1O` (stereo partly specified), the inhibition is 4.7%.

With `Cc1cc(NC(=O)C(C)N2C(=O)c3ccccc3S2(=O)=O)no1` (stereo unspecified), the inhibition was -15.1%.

Consider `COc1cc2c(cc1OC)C(C(=O)NCc1ccco1)C1c3ccccc3CCN1C2=O` (stereo unspecified), for which the inhibition was -2.9%.

With `CN1C=CC=C/C1=C1\SC(=S)N(Cc2ccccc2)C1=O`, the inhibition was -4.6%.

Take `CC(Oc1ccccc1)C(=O)NN1Cc2ccccc2C1=N` (stereo unspecified): the inhibition is -9.2%.

On to `COCCSc1nnc(NC(=O)CCS(=O)(=O)Cc2ccccc2)s1`, for which the inhibition was 35.1% (active).

For the compound `CCCCc1nc(NCCN)c(C#N)c2c1CSC(C)(C)C2`, the inhibition is 6.8%.

Consider `CSC1=NC2(C)CCCCC2C12C=CC(=O)C=C2` (stereo unspecified), for which the inhibition is 12.2%.

For the compound `COc1ccc(C(C#N)N2N=C(C)CC2(C)C)cc1` (stereo unspecified), the inhibition is -6.2%.

For the compound `CC[C@]1(c2ccccc2OC)C(=O)N(C(=O)OC)N1C(=O)OC`, the inhibition is 8.5%.
